This is part of a sample that, as a whole, favours compounds with a hit. Of some 83,000 tested, about 20% had one in any assay.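 Assay: single dose, 48 h. Readout: percent growth (0 = no net growth; negative = cell death). Active: <10.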 Activity calls are given as the source filed them.
Legend:
Experiment in all cases: NCI-60 one-dose screen, 48 h (100 = growth as untreated, 0 = no growth, -100 = all killed)
Details in all cases: 10 µM unless noted
[1] = tested on: HCT-15 colon
[2] = tested on: HT29 colon
[3] = tested on: SNB-75 CNS
[4] = tested on: SNB-19 CNS
[5] = tested on: U251 CNS
[6] = tested on: PC-3 prostate
[7] = tested on: SK-MEL-5 melanoma
[8] = tested on: UACC-62 melanoma
[9] = tested on: LOX IMVI melanoma
[10] = tested on: SK-MEL-28 melanoma
[11] = tested on: SK-MEL-2 melanoma
[12] = tested on: EKVX NSCLC
[13] = tested on: SN12C renal
[14] = tested on: UO-31 renal
[15] = tested on: TK-10 renal
[16] = tested on: ACHN renal
[17] = tested on: CAKI-1 renal
[18] = tested on: CCRF-CEM leukemia
[19] = tested on: MOLT-4 leukemia
[20] = tested on: A498 renal

Measured: growth

O=C(NC1CCCCCC1)c1ccc2c(=O)n3c(nc2c1)CCCCC3
inactive: [1] 80.4% | [2] 87.3% | [3] 62.9% | [4] 102% | [5] 99.7% | [6] 92.2% | [7] 94.9% | [8] 93.6% | [9] 96.1% | [10] 108% | [11] 112% | [12] 107% | [13] 97.8% | [14] 99.8% | [15] 104% | [16] 108% | [17] 108% | [18] 98.8% | [19] 128%

CN(CCNc1ccc(C(=N)N)cc1)c1ccc(C(=N)N)cc1
inactive: [1] 84.5% | [2] 101% | [3] 96.8% | [4] 104% | [5] 81.2% | [6] 82.2% | [7] 67% | [8] 72.6% | [9] 82.4% | [10] 94.8% | [11] 90.4% | [12] 84.1% | [13] 39.3% | [14] 88.3% | [15] 94.1% | [16] 78.4% | [17] 62% | [20] 57.7% | [19] 87.6%

Cn1cc(-c2csc(-c3cn(C)c4ccc(F)cc34)n2)c2cnccc21
active: [1] -46.4% | [2] -66.8% | [3] -73% | [4] 3.63% | [5] -89.5% | [7] -94.1% | [8] -69.4% | [9] -90% | [10] -95.9% | [12] -13.1% | [13] -29.9% | [14] -69.7% | [16] -89.6% | [17] -43.9% | [18] -11.6% | [19] -36.1%
inactive: [6] 10.5% | [11] 88.9% | [20] 78.3%

C=C(C)[C@@H]1CCC[C@]2(C(=O)OC)CC[C@]3(C)[C@@H](CC[C@@H]4[C@@]5(C)CCCNC(C)(C)[C@@H]5CC[C@]43C)[C@@H]12
inactive: [1] 93.1% | [2] 56.5% | [3] 91.7% | [4] 88.3% | [5] 94.1% | [6] 74.1% | [7] 90% | [8] 87.8% | [9] 97.8% | [10] 94.3% | [11] 94% | [12] 88.2% | [13] 92.1% | [14] 57.7% | [15] 90.4% | [16] 88.2% | [17] 73.3% | [18] 84% | [19] 76.9%

O=C1c2c(c3c4cc(F)ccc4oc3c3[nH]c4ccccc4c23)C(=O)N1O
inactive: [1] 33.2% | [2] 31.4% | [3] 10.3% | [4] 26.7% | [5] 24.5% | [6] 32.3% | [10] 29% | [11] 78% | [12] 62.3% | [13] 28.1% | [15] 102% | [17] 16.9%
active: [7] -30% | [8] 3.37% | [9] -25.3% | [14] 8.37% | [16] 0.963% | [18] 5.67% | [19] -22.5%

COc1ccc(S(=O)(=O)Oc2ccc(-c3sc4cc(OS(=O)(=O)c5ccc(OC)cc5)ccc4c3C(=O)c3ccc(OCCN4CCCCC4)cc3)cc2)cc1
inactive: [1] 101% | [2] 92% | [3] 70.9% | [4] 103% | [5] 99.7% | [6] 106% | [7] 101% | [8] 101% | [9] 101% | [10] 103% | [11] 119% | [12] 97% | [13] 99.9% | [14] 80.7% | [15] 95% | [16] 101% | [17] 94.1% | [18] 97.7% | [19] 89.3%

COc1ccc(C2=NN(C=O)C(c3ccc(Oc4nc5c(c(=O)n(C)c(=O)n5C)n4C)c(OC)c3)C2)cc1 (configuration not stated)
inactive: [1] 88.9% | [2] 71.8% | [3] 94.1% | [4] 69.1% | [5] 90.1% | [6] 78.4% | [7] 59.8% | [8] 88.5% | [9] 68.2% | [10] 97.8% | [11] 100% | [12] 91.8% | [13] 53.8% | [15] 104% | [16] 84.8% | [17] 75.2% | [20] 85.5% | [18] 80.5% | [19] 66.7%

Cc1c(C)c2c(c(C)c1OC(=O)CCC(=O)[O-])CCC(C)(CCCCCCCCCCC[P+](c1ccccc1)(c1ccccc1)c1ccccc1)O2 (configuration not stated)
active: [1] 2.7% | [2] 6.17% | [3] -31.5% | [4] -42.4% | [5] -70.1% | [6] -31.9% | [7] -98.3% | [8] -54.1% | [9] -91.4% | [10] -77.3% | [11] -64.4% | [12] -25.1% | [13] -65.7% | [14] -3.37% | [16] -5.75% | [17] -28.3% | [20] -73.9% | [19] -25.5%

CCCCCCCCNc1ncnc2c1ncn2Cc1nnc2c3ccccc3c(Cl)nn12
inactive: [1] 32.8% | [2] 44.1% | [3] 37.6% | [4] 56.2% | [5] 44.8% | [6] 36.5% | [7] 39.3% | [8] 29.9% | [9] 12.8% | [10] 62.9% | [11] 16.7% | [12] 57.3% | [13] 29.7% | [16] 28.5% | [17] 16.7% | [20] 69.8% | [18] 24.2% | [19] 12.3%

COc1cc2c(cc1OC)CC[N+](CCC[N+](C)(C)C)=C2
inactive: [1] 101% | [2] 88.5% | [3] 80.2% | [4] 110% | [5] 98.9% | [6] 83.9% | [7] 104% | [8] 110% | [9] 99.3% | [10] 98.7% | [11] 88.9% | [12] 100% | [14] 91.1% | [15] 80.5% | [16] 104% | [17] 96.3% | [20] 104% | [18] 97.9% | [19] 91.6%

CN(C)CCOc1ccc(/C(=C(/CCCCCCCCCC[P+](c2ccccc2)(c2ccccc2)c2ccccc2)c2ccccc2)c2ccccc2)cc1
active: [1] -88.7% | [2] -68.5% | [3] -88.7% | [4] -92.1% | [5] -75% | [6] -86% | [7] -97.1% | [8] -82.7% | [9] -89.9% | [10] -94.1% | [11] -75.9% | [12] -86.1% | [14] -90.3% | [15] -82.7% | [16] -95.8% | [17] -93.2% | [20] -92.9% | [18] -56% | [19] -60%

COc1cc(/C=C2\CN(S(=O)(=O)c3ccc(C)cc3)C/C(=C\c3cc(CN4CCCC4)c(O)c(OC)c3)C2=O)cc(CN2CCCC2)c1O
active: [1] -2.28% | [2] -60.7% | [5] -74.5% | [6] -20.2% | [7] -17.5% | [9] -92.5% | [12] 0.183% | [13] -56.1% | [14] 4.71% | [16] 1.63% | [18] -5.62% | [19] -8.53%
inactive: [3] 34.3% | [4] 15.6% | [8] 34.3% | [10] 10.3% | [11] 14.4% | [17] 23.9% | [20] 40.9%

O=C(/C=C/c1ccc(Cl)cc1)c1ccc(Nc2ccnc3cc(Cl)ccc23)cc1
inactive: [1] 56.1% | [2] 30.6% | [3] 92.5% | [4] 99.7% | [5] 52.7% | [6] 70.9% | [7] 53.3% | [8] 92.8% | [9] 83.3% | [10] 104% | [11] 54% | [12] 136% | [13] 97.1% | [15] 111% | [16] 109% | [17] 76.3% | [20] 108% | [19] 43.4%
active: [18] 3.01%

Cc1cc2nc(C(Cl)Cl)nc(-c3ccccc3)n2n1
active: [3] -4.36%
inactive: [1] 41.2% | [2] 12.6% | [4] 62.7% | [5] 36% | [6] 65.1% | [7] 94.4% | [8] 88.9% | [9] 75.1% | [10] 85.1% | [11] 110% | [12] 61% | [13] 85.6% | [15] 59.2% | [16] 11.6% | [17] 35% | [20] 20.8% | [18] 79.1% | [19] 53.1%

COc1ccc(/C=C/C(=O)c2ccc(-n3cc(CN4CCN(c5cc6c(cc5F)c(=O)c(C(=O)O)cn6C5CC5)CC4)nn3)cc2)cc1
inactive: [1] 80.6% | [2] 29.6% | [3] 58.3% | [4] 67.7% | [5] 41.4% | [6] 56.3% | [7] 69% | [8] 53.9% | [9] 27.9% | [10] 79.7% | [11] 97% | [12] 96.6% | [13] 32.6% | [14] 54.9% | [16] 85% | [17] 67.8% | [18] 44% | [19] 64.2%

Reference: PubChem BioAssay (NCI)
